From PubChem BioAssay
The source made the active and inactive calls. Unless noted, the rule behind the calls is not given here.

Legend:
[1] = tested on: Wnt5a (protein binding on small-molecule microarray); assay: small molecules binding Wnt5a protein – biophysical, small-molecule microarray, 635/667 nm fluorescence, primary screen (AID 1142); settings: 635 nm fluorescence, higher = more signal;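 note: fluorescence read at 667 nm with signal to noise per printed feature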
[2] = ATP-based viability of Huh7 replicon cells – cell-based, CellTiter-Glo luminescence, basal, 48 h, cytotoxicity control for HCV replication inhibitor project, primary screen (AID 1143); settings: higher = more signal, called active from +8 up or from −8 down;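 note: Huh7 hepatoma cells carrying a hepatitis C replication reporter with no stimulus; test concentration not given here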
[3] = Pseudomonas biofilm growth suppression – PAO1 strain, BacTiter-Glo luminescence, LB-PBS, primary screen (AID 1144); settings: P. aeruginosa PAO1 biofilm, 12 h, higher = more signal
[4] = basal CRE-LacZ reporter activity in PC12 – cell-based, unstimulated, primary screen (AID 1145); settings: no forskolin, luminescence, 4.5 h, higher = more signal, called active from +8 up or from −8 down
[5] = forskolin-driven CRE-LacZ activity in PC12 – cell-based, CRE-LacZ reporter, forskolin-stimulated, primary screen (AID 1146); settings: luminescence, 4.5 h, higher = more signal, called active from +8 up or from −8 down;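 note: PC12 cells with 6xCRE LacZ reporter stimulated by forskolin 10 µM; beta-galactosidase reporter signal reflecting CREB driven transcription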
[6] = target: Streptavidin (Streptomyces avidinii) (UniProt P22629); assay: compounds binding control protein streptavidin – biophysical, small-molecule microarray, 635/667 nm fluorescence, artefact control for SMM compound annotation, primary screen (AID 1147); settings: higher = more signal;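 note: signal reflects streptavidin binding to arrayed compounds as a control protein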
Sequence of Streptavidin (Streptomyces avidinii) (P22629 whole entry, looked up): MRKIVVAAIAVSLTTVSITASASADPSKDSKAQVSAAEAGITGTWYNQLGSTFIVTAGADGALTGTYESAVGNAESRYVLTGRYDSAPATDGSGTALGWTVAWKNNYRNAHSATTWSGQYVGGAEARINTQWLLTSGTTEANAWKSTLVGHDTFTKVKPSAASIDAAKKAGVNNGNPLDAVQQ

[7] = probe aInhba binding on compound microarray – biochemical, small-molecule microarray, 635/667 nm fluorescence, primary screen (AID 1148); settings: higher = more signal;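 note: score merges 667nm spot fluorescence with signal-to-noise for antibody binding to printed compounds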
Torsin-1A (Homo sapiens) [8] = target: Torsin-1A (Homo sapiens) (UniProt O14656); assay: TOR1A wild-type binding on microarray – cell lysate, small-molecule microarray, lysate, 635/667 nm, primary screen (AID 1149); settings: COS7 hTOR1A-WT lysate, 635 nm fluorescence, higher = more signal
Sequence of Torsin-1A (Homo sapiens) (O14656 whole entry, looked up): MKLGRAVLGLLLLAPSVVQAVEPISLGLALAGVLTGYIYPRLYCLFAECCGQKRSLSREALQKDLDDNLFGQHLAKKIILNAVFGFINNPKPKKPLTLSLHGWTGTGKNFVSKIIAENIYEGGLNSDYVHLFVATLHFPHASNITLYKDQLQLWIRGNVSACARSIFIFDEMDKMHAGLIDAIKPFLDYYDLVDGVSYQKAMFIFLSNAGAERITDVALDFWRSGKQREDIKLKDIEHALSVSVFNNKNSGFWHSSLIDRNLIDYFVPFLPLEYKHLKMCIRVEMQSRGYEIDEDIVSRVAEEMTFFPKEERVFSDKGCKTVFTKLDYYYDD

Torsin-1A (Homo sapiens) [9] = target: Torsin-1A (Homo sapiens) (UniProt O14656); assay: torsin A mutant lysate binding on microarrays – cell lysate, small-molecule microarray, COS7 lysate, 635/667 nm fluorescence, primary screen (AID 1150); settings: COS7 hTOR1A mutant lysate, 635 nm fluorescence, higher = more signal;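 note: score pools 667 nm emission and signal to noise measuring lysate protein binding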
[10] = tested on: Sonic hedgehog protein (Shh); assay: Sonic hedgehog microarray binding compounds – biochemical, small-molecule microarray, 635/667 nm fluorescence, primary screen (AID 1151); settings: 635 nm fluorescence, higher = more signal;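 note: Shh protein binding to compounds spotted on small-molecule microarray slides; score combines spot fluorescence intensity with signal-to-noise across triplicate slides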
[11] = optical density shifts of acrAB sulA E. coli – strain DRC41, OD650, 48 h, E. coli filamentation inducer project, primary screen (AID 1152); settings: higher = more signal, called active from +8 up or from −8 down;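 note: E. coli MC1000 strain DRC41 lacking acrAB efflux pump and sulA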
[12] = probe aLefty1 binding on compound microarray – biochemical, small-molecule microarray, 635/667 nm fluorescence, primary screen (AID 1153); settings: higher = more signal;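 note: score merges spot fluorescence with signal-to-noise ratio from the scanned slide images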
[13] = plasmodial surface anion channel blockers, osmotic lysis – cell-based, P. falciparum Indochina, OD700, 1 h, primary screen (AID 1154); settings: P. falciparum Indochina infected RBC osmotic lysis, higher = more signal, called active from +8 up or from −8 down
[14] = plasmodial surface anion channel blockers, osmotic lysis – cell-based, P. falciparum Indochina, OD700, 2 h, primary screen (AID 1155);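 note: lysis reports solute entry through the parasite surface anion channel PSAC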; settings: P. falciparum Indochina infected erythrocytes, higher = more signal, called active from +8 up or from −8 down
[15] = changes in parasitized red cell lysis, either direction – P. falciparum Indochina, OD700, 3 h, PSAC antagonist project, primary screen (AID 1156); settings: P. falciparum-infected erythrocytes, osmotic lysis, higher = more signal, called active from +8 up or from −8 down
[16] = plasmodial surface anion channel blockers, osmotic lysis – cell-based, P. falciparum Indochina, OD700, 18 h, primary screen (AID 1157); settings: P. falciparum Indochina infected erythrocytes, osmotic lysis OD700, 18 h; higher = more signal, called active from +8 up or from −8 down
[17] = S6 kinase pathway phospho-S6 level changes – cell-based, A549, cytoblot, luminescence, serum-stimulated, primary screen (AID 1158); settings: 5 h, higher = more signal;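 note: serum-stimulated A549 lung adenocarcinoma cells; signal is phosphorylated S6 detected by cytoblot immunostaining with HRP secondary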
[18] = target: NADPH oxidase 2 (Homo sapiens) (UniProt P04839); assay: compounds shifting NOX2 Amplex Red fluorescence – cell-based, HEK293-NOX2, PMA-stimulated, NOX inhibitor project, primary screen (AID 1159); settings: 45 min, higher = more signal, called active from +8 up or from −8 down; note: test concentration not given here
Sequence of NADPH oxidase 2 (Homo sapiens) (P04839 whole entry, looked up): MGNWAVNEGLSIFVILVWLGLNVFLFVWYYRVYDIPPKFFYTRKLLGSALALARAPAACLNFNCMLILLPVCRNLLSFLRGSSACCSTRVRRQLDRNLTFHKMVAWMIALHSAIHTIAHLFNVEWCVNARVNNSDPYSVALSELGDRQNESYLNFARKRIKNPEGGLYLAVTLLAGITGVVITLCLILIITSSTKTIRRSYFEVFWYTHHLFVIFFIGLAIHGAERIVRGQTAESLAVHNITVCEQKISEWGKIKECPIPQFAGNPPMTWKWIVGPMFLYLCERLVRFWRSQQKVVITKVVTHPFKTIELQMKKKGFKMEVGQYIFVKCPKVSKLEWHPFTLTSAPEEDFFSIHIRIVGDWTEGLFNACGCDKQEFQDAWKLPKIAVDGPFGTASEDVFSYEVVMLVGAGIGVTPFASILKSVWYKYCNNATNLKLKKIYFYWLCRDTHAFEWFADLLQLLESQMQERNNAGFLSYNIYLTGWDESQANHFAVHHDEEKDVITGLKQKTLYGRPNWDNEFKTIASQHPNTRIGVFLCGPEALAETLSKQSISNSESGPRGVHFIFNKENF

[19] = target: NADPH oxidase 4 (Homo sapiens) (UniProt Q9NPH5); assay: compounds shifting NOX4 Amplex Red fluorescence – cell-based, HEK293-NOX4, tetracycline-induced, NOX inhibitor project, primary screen (AID 1160); settings: HEK293-NOX4, Amplex Red H2O2 fluorescence, 45 min; higher = more signal, called active from +8 up or from −8 down
Sequence of NADPH oxidase 4 (Homo sapiens) (Q9NPH5 whole entry, looked up): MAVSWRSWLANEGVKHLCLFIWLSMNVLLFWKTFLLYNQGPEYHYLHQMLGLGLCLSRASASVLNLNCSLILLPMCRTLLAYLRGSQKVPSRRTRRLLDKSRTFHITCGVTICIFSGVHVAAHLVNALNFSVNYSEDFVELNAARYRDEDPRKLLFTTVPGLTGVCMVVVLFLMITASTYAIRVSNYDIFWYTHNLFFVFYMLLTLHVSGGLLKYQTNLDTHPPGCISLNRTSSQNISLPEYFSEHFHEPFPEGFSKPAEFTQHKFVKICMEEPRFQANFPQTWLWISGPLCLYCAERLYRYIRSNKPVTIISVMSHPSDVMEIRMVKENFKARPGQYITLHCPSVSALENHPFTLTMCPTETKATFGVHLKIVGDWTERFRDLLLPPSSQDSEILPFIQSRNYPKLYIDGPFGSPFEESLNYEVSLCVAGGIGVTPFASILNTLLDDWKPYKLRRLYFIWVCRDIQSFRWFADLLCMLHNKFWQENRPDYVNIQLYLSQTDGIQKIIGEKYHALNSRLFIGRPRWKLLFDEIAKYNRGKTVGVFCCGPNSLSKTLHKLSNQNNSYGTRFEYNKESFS

[20] = target: NADPH oxidase 5 (Homo sapiens) (UniProt Q96PH1); assay: compounds shifting NOX5 Amplex Red fluorescence – cell-based, HEK293-NOX5, NOX inhibitor project, primary screen (AID 1161); settings: HEK293-NOX5, ionomycin, 45 min, higher = more signal
Sequence of NADPH oxidase 5 (Homo sapiens) (Q96PH1 whole entry, looked up): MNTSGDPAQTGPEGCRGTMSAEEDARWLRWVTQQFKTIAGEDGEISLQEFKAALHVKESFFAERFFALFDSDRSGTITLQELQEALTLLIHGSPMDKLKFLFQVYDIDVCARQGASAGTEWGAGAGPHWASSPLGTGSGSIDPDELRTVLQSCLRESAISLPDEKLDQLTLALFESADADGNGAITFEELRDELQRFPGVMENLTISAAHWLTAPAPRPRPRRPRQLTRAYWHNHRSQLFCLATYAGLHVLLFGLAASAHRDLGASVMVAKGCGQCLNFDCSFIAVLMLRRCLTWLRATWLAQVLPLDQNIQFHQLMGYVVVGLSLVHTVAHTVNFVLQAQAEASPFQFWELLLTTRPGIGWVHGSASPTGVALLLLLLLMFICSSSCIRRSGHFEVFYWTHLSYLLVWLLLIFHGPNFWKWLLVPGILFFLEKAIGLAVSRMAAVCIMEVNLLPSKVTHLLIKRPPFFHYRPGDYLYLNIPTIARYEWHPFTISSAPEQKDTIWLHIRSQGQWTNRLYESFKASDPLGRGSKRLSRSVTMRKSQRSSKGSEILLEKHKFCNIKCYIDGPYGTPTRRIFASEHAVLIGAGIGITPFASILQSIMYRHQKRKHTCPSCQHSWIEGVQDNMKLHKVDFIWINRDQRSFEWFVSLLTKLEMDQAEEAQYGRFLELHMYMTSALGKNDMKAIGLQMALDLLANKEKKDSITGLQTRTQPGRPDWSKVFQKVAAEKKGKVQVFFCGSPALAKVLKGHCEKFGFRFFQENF

SMILES | composite z-score [1] | z-score [2] | z-score [3] | z-score [4] | z-score [5] | composite z-score [6] | composite z-score [7] | composite z-score (Torsin-1A (Homo sapiens) [8]) | composite z-score (Torsin-1A (Homo sapiens) [9]) | composite z-score [10] | z-score [11] | composite z-score [12] | z-score [13] | z-score [14] | z-score [15] | z-score [16] | z-score [17] | z-score [18] | z-score [19] | z-score [20]
CC(C)[Si]1(C(C)C)O[C@@H](c2ccccc2)c2cc(-c3ccc(-c4ccc(Cl)c(Cl)c4)o3)nc(-c3ccccc3)c21 | -0.0503 | -0.62 (inactive) | 0.115 (inactive) | -1.12 (inactive) | 2.02 (inactive) | 0.105 | -0.0044 | -0.118 | 0.261 | 0.15 | -1.12 (inactive) | -0.0611 | 0.704 (inactive) | 0.0805 (inactive) | -0.449 (inactive) | 0.656 (inactive) | -0.121 | -0.364 (inactive) | 1.36 (inactive) | 1.26
COc1cc(C(O)C2C=CC3C(=O)NC(=O)C3N2Nc2ccccn2)cc(OC)c1OC (stereo not given) | 0.147 | 0.969 (inactive) | 0.0747 (inactive) | 0.0467 (inactive) | 0.329 (inactive) | 0.0266 | 0.0448 | 0.366 | 0.291 | 0.371 | -1.57 (inactive) | 0.19 | 0.0115 (inactive) | 0.297 (inactive) | -0.928 (inactive) | 0.409 (inactive) | -1.21 | -1.42 (inactive) | -3.26 (inactive) | -2.9
COc1ccc([Si](C)(C)[C@@H]2[C@@H](CCO)O[C@]3(C(=O)N(Cc4ccc(N(C=O)c5ccccc5)cc4)c4ccccc43)[C@H]2C)cc1 | 0.0862 | -6.2 (inactive) | 0.00917 (inactive) | 4.55 (inactive) | 1.03 (inactive) | 0.426 | 0.106 | 0.164 | 0.469 | 0.868 | -0.482 (inactive) | -0.06 | 4.33 (inactive) | 2.33 (inactive) | 0.287 (inactive) | 1.7 (inactive) | 0.257 | 1.07 (inactive) | 1.52 (inactive) | 2.89
CCN(CC)c1ccc(N2CC=CC34O[C@@H]5C=CCCOC(=O)C5[C@H]3C(=O)N(CCCCCCO)[C@@H]4C2=O)cc1 (stereo not given in full) | -0.212 | -1.32 (inactive) | -1.35 (inactive) | -1.85 (inactive) | -0.716 (inactive) | -0.729 | -0.209 | 0.454 | 1.57 | -0.179 | 3.12 (inactive) | -0.0361 | 1.25 (inactive) | 0.392 (inactive) | 0.474 (inactive) | -0.53 (inactive) | 0.872 | -0.089 (inactive) | 0.576 (inactive) | 0.762
CCOC(=O)C1=CC[C@@H](c2ccccc2)N(S(=O)(=O)c2ccc(C)cc2)[C@H]1c1ccccc1C | 0.572 | -2.81 (inactive) | -0.953 (inactive) | 0.0707 (inactive) | 0.285 (inactive) | 1.05 | -0.15 | 0.339 | 0.581 | -0.19 | -0.36 (inactive) | 0.589 | 1.57 (inactive) | 0.678 (inactive) | -0.569 (inactive) | 0.879 (inactive) | -0.102 | 0.515 (inactive) | 0.226 (inactive) | 0.963
CN(C)CCCC[C@@H]1NC(=O)[C@H]2C[C@@H](C(=O)NCCCCCCN)[C@@H](c3ccc(O)cc3)N2C1=O | 0.538 | 0.181 (inactive) | 0.523 (inactive) | -0.256 (inactive) | -0.139 (inactive) | 1.28 | 0.308 | 1.13 | 0.755 | 2.03 | 0.51 (inactive) | 1.5 | 0.453 (inactive) | 0.374 (inactive) | 1.31 (inactive) | 0.0314 (inactive) | -0.24 | 0.277 (inactive) | 0.236 (inactive) | 0.731
CC(C)C[C@@H]1NC(=O)[C@H](C(C)C)NC(=O)[C@@]23C(=O)N[C@@H](Cc4ccccc4)C2[C@H](C)[C@@]2(C)O[C@H]2C3/C=C/CC/C=C/CNC1=O (stereo not given in full) | 0.513 | -3.05 (inactive) | -1.07 (inactive) | -0.319 (inactive) | -1.23 (inactive) | 0.186 | 0.399 | 0.356 | 0.0386 | 1.71 | -0.62 (inactive) | 0.131 | 4.9 (inactive) | 0.538 (inactive) | 0.841 (inactive) | 0.771 (inactive) | 0.116 | -0.159 (inactive) | 0.338 (inactive) | -0.477
C=C(C)[C@@H]1CC=C(C(O)C2C=CC3C(=O)N(c4ccccc4)C(=O)C3N2Nc2ccccc2)CC1 (stereo not given in full) | 0.371 | 0.0984 (inactive) | -1.65 (inactive) | 0.0569 (inactive) | -0.0811 (inactive) | 2.43 | 0.906 | 0.476 | 0.579 | 0.456 | -0.59 (inactive) | 1.33 | 8.1 (active) | 2.94 (inactive) | 1.09 (inactive) | 1.73 (inactive) | -0.798 | -0.653 (inactive) | -3.06 (inactive) | -2.48
CN1C(=O)C2C=CC(C(O)c3ccco3)N(Nc3ccccc3)C2C1=O (stereo not given) | 0.148 | 1.11 (inactive) | -0.197 (inactive) | -0.133 (inactive) | 0.0834 (inactive) | 0.437 | -0.0131 | 0.336 | -0.59 | 0.59 | -1.63 (inactive) | 0.335 | 0.233 (inactive) | 0.742 (inactive) | -0.283 (inactive) | 1.34 (inactive) | -1.2 | -1.76 (inactive) | -3.72 (inactive) | -2.54
